# Measurements as given in the supplement of paper PMC10849652.
# About 8,800 targets were measured; listed, in parts, are those with a hit and a random draw of the rest. About 0.5% of all pairs of compound and target were hits.
# How the values were obtained:
# Experiment in all cases: log2 fold change, soluble protein after heating vs DMSO (PISA); higher = thermal stabilisation; K562 lysate, 10 uM; active = over 0.2 and 3.5 SD of the protein, either way, in both replicates (recomputed)
# nilotinib = compound: Cc1cn(-c2cc(NC(=O)c3ccc(C)c(Nc4nccc(-c5cccnc5)n4)c3)cc(C(F)(F)F)c2)cn1 [nilotinib]
# Procedure, shortened: (§1)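 Values give the log-two fold change in thermal stability against solvent controls, from duplicates. Crude K562 extract at 1 mg/mL protein, made by dounce homogenisation in PBS pH 7.4 with 1 mM MgCl2, was treated with 10 μM compound for 30 min. After 3 min heating across 48°C-58°C, aliquots were pooled, adjusted to 0.5% NP-40 at 4°C and centrifuged at 21,000xg for 90 min. The supernatant was measured by TMTpro 16plex LC-MS/MS with channel sums equalised.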
# [1] = compound: Cc1nc(Nc2n[nH]c3c2CN(C(=O)N[C@H](CN(C)C)c2ccccc2)C3(C)C)c2sccc2n1
# Procedure, shortened: as §1
# dasatinib = compound: Cc1nc(Nc2ncc(C(=O)Nc3c(C)cccc3Cl)s2)cc(N2CCN(CCO)CC2)n1 [dasatinib]
# Procedure, shortened: as §1
# [2] = compound: Cc1ncc(-c2ccnc(Nc3ccc(S(C)(=O)=O)cc3)n2)n1C(C)C
# Procedure, shortened: as §1
# [3] = compound: Cn1cc(-c2ccc3c(c2)CCN3C(=O)Cc2cccc(C(F)(F)F)c2)c2c(N)ncnc21
# Procedure, shortened: as §1
# quisinostat = compound: Cn1cc(CNCC2CCN(c3ncc(C(=O)NO)cn3)CC2)c2ccccc21 [quisinostat]
# Procedure, shortened: as §1
# tipifarnib = compound: Cn1cncc1[C@@](N)(c1ccc(Cl)cc1)c1ccc2c(c1)c(-c1cccc(Cl)c1)cc(=O)n2C [tipifarnib]
# Procedure, shortened: as §1
# [4] = compound: NC(=O)Nc1cc(-c2cccc(F)c2)sc1C(=O)N[C@H]1CCCNC1
# Procedure, shortened: as §1
# [5] = compound: NC(=O)c1cnc(N[C@@H]2CCCC[C@@H]2N)nc1Nc1cccc(-n2nccn2)c1
# Procedure, shortened: as §1
# [6] = compound: NC1(c2ccc(-c3nc4ccn5c(=O)[nH]nc5c4cc3-c3ccccc3)cc2)CCC1
# Procedure, shortened: as §1
# UniProt Q5TEU4, sequence (Q5TEU4 whole entry, looked up): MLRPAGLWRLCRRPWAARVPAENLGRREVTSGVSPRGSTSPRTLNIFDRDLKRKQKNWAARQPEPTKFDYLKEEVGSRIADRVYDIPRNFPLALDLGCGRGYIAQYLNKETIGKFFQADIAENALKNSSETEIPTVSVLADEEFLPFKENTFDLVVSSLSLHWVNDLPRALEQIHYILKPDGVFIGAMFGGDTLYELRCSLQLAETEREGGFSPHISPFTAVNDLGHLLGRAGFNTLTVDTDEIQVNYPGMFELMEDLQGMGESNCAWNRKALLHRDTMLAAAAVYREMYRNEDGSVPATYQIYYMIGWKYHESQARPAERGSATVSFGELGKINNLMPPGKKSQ
# UniProt Q9NX02, sequence (Q9NX02 whole entry, looked up): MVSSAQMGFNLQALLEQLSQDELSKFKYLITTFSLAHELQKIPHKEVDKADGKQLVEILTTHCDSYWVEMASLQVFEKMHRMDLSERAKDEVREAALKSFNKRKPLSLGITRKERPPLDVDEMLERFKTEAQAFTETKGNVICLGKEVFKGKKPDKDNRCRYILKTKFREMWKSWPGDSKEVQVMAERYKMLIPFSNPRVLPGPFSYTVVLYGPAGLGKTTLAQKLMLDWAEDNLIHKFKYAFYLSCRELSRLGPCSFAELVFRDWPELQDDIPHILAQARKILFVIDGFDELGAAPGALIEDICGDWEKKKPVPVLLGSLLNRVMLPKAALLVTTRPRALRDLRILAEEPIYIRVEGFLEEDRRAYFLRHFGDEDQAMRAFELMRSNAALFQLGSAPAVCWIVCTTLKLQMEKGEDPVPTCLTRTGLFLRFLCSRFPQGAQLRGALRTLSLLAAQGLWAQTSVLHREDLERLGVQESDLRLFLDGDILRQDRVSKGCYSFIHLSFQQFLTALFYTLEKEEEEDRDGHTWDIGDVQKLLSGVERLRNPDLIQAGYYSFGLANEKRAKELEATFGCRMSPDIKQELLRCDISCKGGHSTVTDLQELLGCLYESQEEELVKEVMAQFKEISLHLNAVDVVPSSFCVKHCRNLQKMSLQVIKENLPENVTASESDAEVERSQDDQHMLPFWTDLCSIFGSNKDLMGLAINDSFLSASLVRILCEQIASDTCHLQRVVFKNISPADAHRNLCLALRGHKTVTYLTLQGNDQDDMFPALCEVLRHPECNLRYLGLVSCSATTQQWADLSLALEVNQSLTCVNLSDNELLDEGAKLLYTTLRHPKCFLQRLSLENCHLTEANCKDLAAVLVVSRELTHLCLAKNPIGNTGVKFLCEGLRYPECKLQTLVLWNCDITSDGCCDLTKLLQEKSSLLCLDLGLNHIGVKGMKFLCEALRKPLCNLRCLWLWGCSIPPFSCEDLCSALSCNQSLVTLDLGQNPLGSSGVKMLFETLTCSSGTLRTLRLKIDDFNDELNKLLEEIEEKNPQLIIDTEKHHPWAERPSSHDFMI
# UniProt Q9UHQ1, sequence (Q9UHQ1 whole entry, looked up): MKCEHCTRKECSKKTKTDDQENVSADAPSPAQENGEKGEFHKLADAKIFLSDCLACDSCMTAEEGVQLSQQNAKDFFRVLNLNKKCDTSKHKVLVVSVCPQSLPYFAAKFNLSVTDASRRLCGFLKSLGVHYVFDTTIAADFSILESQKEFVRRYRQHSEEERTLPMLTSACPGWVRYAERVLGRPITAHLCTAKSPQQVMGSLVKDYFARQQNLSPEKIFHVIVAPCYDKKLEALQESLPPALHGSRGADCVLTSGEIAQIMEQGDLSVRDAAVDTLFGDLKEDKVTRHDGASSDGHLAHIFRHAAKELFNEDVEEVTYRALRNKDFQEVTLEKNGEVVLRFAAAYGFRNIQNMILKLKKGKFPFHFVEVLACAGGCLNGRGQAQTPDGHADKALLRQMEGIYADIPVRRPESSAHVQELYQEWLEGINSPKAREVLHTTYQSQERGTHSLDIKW
# UniProt P48552, sequence (P48552 whole entry, looked up): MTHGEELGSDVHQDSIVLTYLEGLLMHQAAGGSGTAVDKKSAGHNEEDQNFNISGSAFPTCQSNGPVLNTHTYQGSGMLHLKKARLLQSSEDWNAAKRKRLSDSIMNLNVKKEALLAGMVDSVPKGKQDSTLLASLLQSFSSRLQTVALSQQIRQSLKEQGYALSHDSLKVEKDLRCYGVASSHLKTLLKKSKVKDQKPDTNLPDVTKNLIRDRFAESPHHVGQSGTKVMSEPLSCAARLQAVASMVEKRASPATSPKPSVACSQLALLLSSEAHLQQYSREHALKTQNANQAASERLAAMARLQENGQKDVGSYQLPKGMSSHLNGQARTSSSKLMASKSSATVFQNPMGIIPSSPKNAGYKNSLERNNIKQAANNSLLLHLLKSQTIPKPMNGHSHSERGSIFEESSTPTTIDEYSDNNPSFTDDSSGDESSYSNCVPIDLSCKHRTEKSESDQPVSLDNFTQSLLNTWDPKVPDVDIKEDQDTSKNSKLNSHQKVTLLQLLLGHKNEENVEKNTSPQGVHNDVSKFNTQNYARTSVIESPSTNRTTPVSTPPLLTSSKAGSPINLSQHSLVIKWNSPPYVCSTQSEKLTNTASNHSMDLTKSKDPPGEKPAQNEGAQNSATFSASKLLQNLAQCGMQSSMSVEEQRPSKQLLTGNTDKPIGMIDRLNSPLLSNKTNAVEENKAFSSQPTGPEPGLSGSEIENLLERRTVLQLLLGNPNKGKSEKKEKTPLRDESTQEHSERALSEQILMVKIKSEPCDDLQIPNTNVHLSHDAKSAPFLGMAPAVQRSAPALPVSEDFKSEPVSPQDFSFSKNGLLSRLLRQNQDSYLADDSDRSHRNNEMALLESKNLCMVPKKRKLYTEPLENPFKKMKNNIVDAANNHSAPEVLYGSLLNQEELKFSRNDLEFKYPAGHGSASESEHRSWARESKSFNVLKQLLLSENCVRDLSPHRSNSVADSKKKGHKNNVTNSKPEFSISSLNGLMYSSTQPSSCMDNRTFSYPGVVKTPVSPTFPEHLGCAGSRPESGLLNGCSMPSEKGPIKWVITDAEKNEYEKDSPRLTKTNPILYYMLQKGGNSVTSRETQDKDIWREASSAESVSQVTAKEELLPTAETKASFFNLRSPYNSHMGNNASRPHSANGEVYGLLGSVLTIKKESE
# UniProt P35749, sequence (P35749 whole entry, looked up): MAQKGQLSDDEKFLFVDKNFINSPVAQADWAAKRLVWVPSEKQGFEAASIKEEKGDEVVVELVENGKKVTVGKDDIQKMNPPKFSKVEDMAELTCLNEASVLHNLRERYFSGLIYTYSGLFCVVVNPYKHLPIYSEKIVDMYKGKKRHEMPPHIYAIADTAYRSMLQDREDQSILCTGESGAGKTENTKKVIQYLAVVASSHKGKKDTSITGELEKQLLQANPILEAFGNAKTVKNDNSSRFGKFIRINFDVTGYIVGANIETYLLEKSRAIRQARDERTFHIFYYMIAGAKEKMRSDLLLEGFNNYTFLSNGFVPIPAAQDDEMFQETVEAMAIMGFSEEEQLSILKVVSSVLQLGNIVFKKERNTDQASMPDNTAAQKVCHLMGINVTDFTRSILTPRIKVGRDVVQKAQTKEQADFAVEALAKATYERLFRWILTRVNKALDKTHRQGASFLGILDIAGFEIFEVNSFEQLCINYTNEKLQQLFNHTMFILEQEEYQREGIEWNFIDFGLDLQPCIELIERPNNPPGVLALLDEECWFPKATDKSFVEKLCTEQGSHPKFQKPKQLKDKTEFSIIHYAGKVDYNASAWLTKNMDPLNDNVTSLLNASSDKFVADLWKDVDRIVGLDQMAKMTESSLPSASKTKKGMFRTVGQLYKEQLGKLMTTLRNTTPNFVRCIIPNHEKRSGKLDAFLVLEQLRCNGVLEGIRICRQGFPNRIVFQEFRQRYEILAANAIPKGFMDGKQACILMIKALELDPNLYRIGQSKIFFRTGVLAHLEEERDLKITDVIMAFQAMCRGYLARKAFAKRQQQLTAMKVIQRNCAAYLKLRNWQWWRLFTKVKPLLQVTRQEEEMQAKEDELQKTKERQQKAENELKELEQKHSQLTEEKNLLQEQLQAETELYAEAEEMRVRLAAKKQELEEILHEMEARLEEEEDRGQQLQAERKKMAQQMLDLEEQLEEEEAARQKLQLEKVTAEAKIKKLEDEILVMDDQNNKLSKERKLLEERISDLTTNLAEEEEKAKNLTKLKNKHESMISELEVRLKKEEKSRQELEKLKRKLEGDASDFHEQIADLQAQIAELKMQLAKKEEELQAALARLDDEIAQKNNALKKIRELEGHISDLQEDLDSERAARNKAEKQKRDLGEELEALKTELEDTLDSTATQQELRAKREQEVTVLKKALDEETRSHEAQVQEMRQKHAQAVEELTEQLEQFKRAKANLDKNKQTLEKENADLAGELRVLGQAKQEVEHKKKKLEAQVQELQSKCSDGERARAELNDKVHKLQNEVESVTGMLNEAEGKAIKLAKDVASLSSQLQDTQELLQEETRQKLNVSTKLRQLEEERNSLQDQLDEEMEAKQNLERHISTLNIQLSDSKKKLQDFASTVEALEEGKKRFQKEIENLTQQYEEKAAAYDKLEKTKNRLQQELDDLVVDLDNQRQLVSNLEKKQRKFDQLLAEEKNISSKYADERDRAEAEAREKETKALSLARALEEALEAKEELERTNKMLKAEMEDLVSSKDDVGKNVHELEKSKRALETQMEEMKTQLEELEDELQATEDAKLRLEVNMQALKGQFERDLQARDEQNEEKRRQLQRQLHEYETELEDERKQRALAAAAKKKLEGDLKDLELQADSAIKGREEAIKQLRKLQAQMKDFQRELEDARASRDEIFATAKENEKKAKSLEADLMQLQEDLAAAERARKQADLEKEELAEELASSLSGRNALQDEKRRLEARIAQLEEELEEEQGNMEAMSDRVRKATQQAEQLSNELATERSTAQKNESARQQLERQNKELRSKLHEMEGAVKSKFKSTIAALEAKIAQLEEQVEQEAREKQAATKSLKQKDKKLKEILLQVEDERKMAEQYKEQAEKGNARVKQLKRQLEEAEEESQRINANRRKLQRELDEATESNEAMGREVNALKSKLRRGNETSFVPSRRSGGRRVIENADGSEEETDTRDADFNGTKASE
# UniProt P03928, sequence (P03928 whole entry, looked up): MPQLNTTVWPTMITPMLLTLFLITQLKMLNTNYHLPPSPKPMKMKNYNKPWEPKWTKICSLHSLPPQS
Target,log2 fold change (nilotinib),log2 fold change [1],log2 fold change (dasatinib),log2 fold change [2],log2 fold change [3],log2 fold change (quisinostat),log2 fold change (tipifarnib),log2 fold change [4],log2 fold change [5],log2 fold change [6]
MYCBP2 (UniProt O75592),0.028 (inactive),-0.013 (inactive),-0.038 (inactive),-0.013 (inactive),0.015 (inactive),-0.116 (inactive),-0.008 (inactive),0.019 (inactive),0.012 (inactive),-0.013 (inactive)
NBN (UniProt O60934),0.004 (inactive),0.013 (inactive),-0.019 (inactive),0.037 (inactive),0.03 (inactive),0.011 (inactive),0.005 (inactive),0.046 (inactive),-0.024 (inactive),-0.015 (inactive)
NUDT5 (UniProt Q9UKK9),0.021 (inactive),0 (inactive),0.045 (inactive),0.008 (inactive),-0.024 (inactive),-0.016 (inactive),-0.013 (inactive),-0.018 (inactive),-0.013 (inactive),-0.014 (inactive)
MVB12A (UniProt Q96EY5),-0.025 (inactive),-0.05 (inactive),0.006 (inactive),0.008 (inactive),0.04 (inactive),0.033 (inactive),0.032 (inactive),0.022 (inactive),-0.009 (inactive),0.036 (inactive)
PARP14 (UniProt Q460N5),0.004 (inactive),-0.022 (inactive),-0.024 (inactive),0.068 (inactive),0.256 (inactive),-0.025 (inactive),-0.068 (inactive),0.128 (inactive),0.051 (inactive),-0.09 (inactive)
OLA1 (UniProt Q9NTK5),0.001 (inactive),-0.009 (inactive),-0.023 (inactive),0.006 (inactive),0.018 (inactive),-0.008 (inactive),0.018 (inactive),0.022 (inactive),-0.006 (inactive),0.025 (inactive)
MRPL51 (UniProt Q4U2R6),-0.029 (inactive),-0.006 (inactive),-0.056 (inactive),-0.054 (inactive),-0.055 (inactive),0.27 (active),-0.003 (inactive),0.055 (inactive),-0.003 (inactive),0.024 (inactive)
NUP188 (UniProt Q5SRE5),0.025 (inactive),-0.003 (inactive),-0.074 (inactive),-0.002 (inactive),0.055 (inactive),-0.024 (inactive),-0.047 (inactive),0.043 (inactive),0.03 (inactive),0.009 (inactive)
NRIP1 (UniProt P48552),0.035 (inactive),-0.127 (inactive),0.135 (inactive),0.035 (inactive),0 (inactive),-0.437 (inactive),-0.03 (inactive),0.083 (inactive),0.022 (inactive),-0.048 (inactive)
NUF2 (UniProt Q9BZD4),-0.011 (inactive),0.002 (inactive),-0.044 (inactive),-0.005 (inactive),0.017 (inactive),-0.012 (inactive),0.003 (inactive),0.061 (inactive),0.013 (inactive),-0.014 (inactive)
OTUD7B (UniProt Q6GQQ9),-0.017 (inactive),0.017 (inactive),0.005 (inactive),0.03 (inactive),0.027 (inactive),-0.252 (inactive),0.05 (inactive),0.142 (inactive),0.026 (inactive),-0.095 (inactive)
OSGEP (UniProt Q9NPF4),-0.005 (inactive),0.008 (inactive),0.002 (inactive),0.018 (inactive),0.025 (inactive),-0.006 (inactive),0.026 (inactive),-0.012 (inactive),-0.027 (inactive),0.03 (inactive)
MYH11 isoform 2 (UniProt P35749),-0.072 (inactive),-0.022 (inactive),-0.043 (inactive),-0.011 (inactive),0.014 (inactive),0.099 (inactive),-0.045 (inactive),-0.029 (inactive),0.013 (inactive),-0.032 (inactive)
NCAPD3 (UniProt P42695),0.005 (inactive),-0.022 (inactive),-0.041 (inactive),0.005 (inactive),0.005 (inactive),-0.06 (inactive),0.005 (inactive),0.078 (inactive),-0.014 (inactive),-0.028 (inactive)
NEK7 (UniProt Q8TDX7),0.003 (inactive),0.016 (inactive),-0.03 (inactive),0.045 (inactive),0.168 (inactive),-0.018 (inactive),-0.006 (inactive),0.033 (inactive),0.018 (inactive),0.01 (inactive)
NTPCR (UniProt Q9BSD7),0.019 (inactive),-0.01 (inactive),-0.061 (inactive),0.056 (inactive),0.032 (inactive),-0.088 (inactive),0.003 (inactive),0.028 (inactive),0.017 (inactive),-0.027 (inactive)

Target,log2 fold change (nilotinib),log2 fold change [1],log2 fold change (dasatinib),log2 fold change [2],log2 fold change [3],log2 fold change (quisinostat),log2 fold change (tipifarnib),log2 fold change [4],log2 fold change [5],log2 fold change [6]
MTCH2 (UniProt Q9Y6C9),0.044 (inactive),-0.005 (inactive),0 (inactive),-0.014 (inactive),-0.024 (inactive),-0.104 (inactive),0.018 (inactive),0 (inactive),-0.027 (inactive),0.001 (inactive)
NARF (UniProt Q9UHQ1),-0.029 (inactive),0.011 (inactive),0.01 (inactive),-0.031 (inactive),0.014 (inactive),-0.03 (inactive),-0.062 (inactive),0.017 (inactive),-0.079 (inactive),0.005 (inactive)
NLRP2 (UniProt Q9NX02),-0.002 (inactive),0.013 (inactive),-0.019 (inactive),0.007 (inactive),0.032 (inactive),-0.031 (inactive),-0.008 (inactive),0.013 (inactive),0.003 (inactive),0.026 (inactive)
NFKBIE (UniProt O00221),-0.074 (inactive),0.014 (inactive),-0.053 (inactive),0.424 (active),0.002 (inactive),-0.004 (inactive),-0.112 (inactive),0.025 (inactive),0.061 (inactive),-0.024 (inactive)
MTHFD1 (UniProt V9GZ32),-0.43 (inactive),-0.802 (inactive),–,-0.041 (inactive),–,–,0.188 (inactive),–,-0.185 (inactive),–
NSUN7 (UniProt Q8NE18),–,–,–,–,–,-0.573 (active),–,0.01 (inactive),0.009 (inactive),-0.031 (inactive)
PARD3B (UniProt Q8TEW8),–,–,0.051 (inactive),–,-0.095 (inactive),–,–,–,–,0.174 (inactive)
NFATC1 (UniProt O95644),-0.048 (inactive),-0.055 (inactive),0.014 (inactive),0.014 (inactive),0.037 (inactive),-0.097 (inactive),0.006 (inactive),0.042 (inactive),-0.002 (inactive),-0.058 (inactive)
MT-ATP8 (UniProt P03928),0.055 (inactive),0.177 (inactive),–,0.214 (inactive),–,0.043 (inactive),0.085 (inactive),0.056 (inactive),-0.067 (inactive),-0.084 (inactive)
NTMT1 (UniProt S4R338),–,–,–,–,–,–,–,–,-0.027 (inactive),–
NBEAL2 (UniProt Q6ZNJ1),0.031 (inactive),-0.008 (inactive),-0.069 (inactive),0.036 (inactive),0.029 (inactive),-0.077 (inactive),-0.017 (inactive),0.033 (inactive),0.014 (inactive),0.06 (inactive)
MYO10 (UniProt Q9HD67),-0.019 (inactive),-0.021 (inactive),–,0.126 (inactive),–,0.074 (inactive),-0.063 (inactive),-0.051 (inactive),–,-0.161 (inactive)
NDUFAF5 (UniProt Q5TEU4),–,–,0.02 (inactive),–,-0.061 (inactive),-0.078 (inactive),–,0.114 (inactive),-0.034 (inactive),-0.042 (inactive)
ORC3 isoform 2 (UniProt Q9UBD5),-0.014 (inactive),0 (inactive),-0.084 (inactive),-0.014 (inactive),-0.012 (inactive),-0.038 (inactive),-0.014 (inactive),0.099 (inactive),0.027 (inactive),-0.079 (inactive)
NR2C2 isoform 2 (UniProt P49116),–,–,-0.033 (inactive),–,0.064 (inactive),-0.054 (inactive),–,0.04 (inactive),-0.025 (inactive),-0.048 (inactive)
